DRD3 antagonist – antagonists of human D3 dopamine receptor | P35462 | D3R cells, DiscoveRx beta-arrestin luminescence, antagonist mode; active compounds read low | max response, negative = inhibition, % | 360,000 compounds, 2.5% hits | AID 652054; in the data active = max response below about -50%; inconclusive = no clear call, values can overlap the other calls; note: % is set by controls: 0 for no effect and ±100 for the full control effect
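Cells plated overnight at 1500 cells/well, then exposed to library compounds with dopamine controls for 90 minutes at 37 degrees C. DiscoveRx reagent added for 30–60 minutes at room temperature; luminescence read, quantitative HTS format.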
ClpP mod – qHTS Assay for Activators of ClpP | ATP-dependent Clp protease proteolytic subunit (Bacillus subtilis (strain 168)), P80244 | purified B. subtilis ClpP, FRET peptide cleavage, 20 min | Potency, µM (highest dose often 57.5 µM), for the others: at the top dose activity change, negative = active | 340,000 compounds, 1.9% hits | AID 651965, 2013; active = well fitted falling curve with a large enough effect; inconclusive = small, poorly fitted or top-dose-only effect; inactive = no such curve, though single readings can be large or run the other way; note: potency is the fitted concentration of half-maximal effect; the source files actives as falling curves though it sought activators and does not explain the sign; nearly all actives have a fitted effect of over 65% in size
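Buffer: 100 mM Tris/HCl pH8, 100 mM KCl, 0.05% low protease BSA, 2.5% glycerol, 0.01% Tween-20. ClpP 10 microg/mL final; 20 min RT; delta FRET normalized to ADEP and DMSO controls.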
TDP1 cell noCPT – qHTS for Inhibitors of human tyrosyl-DNA phosphodiesterase 1 (TDP1): qHTS in cells in absence of CPT. Potency, µM (top dose mostly 46.2 µM), for inactives: at the highest dose activity change, negative = growth inhibition, hits mostly inhibitors. 420,000 compounds, 15% hits. AID 686978, 2013. DT40 Tdp1-/- hTDP1 cells, no CPT, ATP luminescence, 48 h; note: potency is the fitted concentration of half-maximal effect; % is set by controls: 0 for no effect and ±100 for the full control effect; nearly all actives have a fitted effect of over 55% in size
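Chicken DT40 Tdp1-/- cells stably complemented with human TDP1 were seeded at 400 cells/well with DMSO in place of 20 nM camptothecin. After compound pinning, cells grew at least 48 hr at 37 °C; viability read by CellTiter-Glo luminescence.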
TDP1 cell CPT – growth inhibition of DT40 Tdp1-/-;hTDP1 cells with camptothecin (screen for TDP1 inhibitors); chicken DT40 Tdp1-/-;hTDP1 cells + 20 nM CPT, ATP luminescence, 48 h; Potency, µM (doses to about 46.2 µM), for the others: at the highest dose activity change, negative = growth inhibition, hits mostly inhibitors; 420,000 compounds, 12% hits; note: potency is the fitted concentration of half-maximal effect; % is set by controls: 0 for no effect and ±100 for the full control effect; nearly all actives have a fitted effect of over 55% in size
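Chicken DT40 Tdp1-/- cells stably complemented with human TDP1 were seeded at 400 cells/well in medium containing 20 nM camptothecin, exposed to pin-transferred compounds, and grown at 37 °C for at least 48 hr. Viability was read as ATP luminescence.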
IL-1B inflam inh – blocks inflammasome-driven IL-1 beta release. THP-1 LPS/ATP IL-1B secretion, AlphaLISA, 16 h; active compounds read low. activity change, % at 57.5 µM. 360,000 compounds, 4.7% hits; in the data active = activity change below about -50%; inconclusive = mostly about -30% to -49%; note: % is set by controls: 0 for no effect and ±100 for the full control effect
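Secreted IL-1B measured by AlphaLISA bead assay after 16 h compound exposure of THP-1 cells; compounds (final up to 57.5 uM) added 1 h before LPS (250 ng/mL) and ATP (1.25 mM) stimulation; lower signal means less secretion.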
D3 ag – D3 dopamine receptor (human) agonism; P35462; D3R DiscoveRx beta-arrestin cells, luminescence, 90 min; max activation, %; 410,000 compounds, 0.58% hits; in the data active = max activation above about 30%; note: 0% is about no effect
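Agonist mode: compounds and dopamine controls were applied to plated cells for 90 min at 37 degrees C after an overnight attachment at 1500 cells/well. Luminescent read-out followed 30 - 60 minutes at room temperature with DiscoveRx detection reagent.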
* = called active by the depositor; ? = inconclusive; nt = no result shown. Rows were chosen to be rich in hits. Some 21% of all compounds tested hit in one or more screens of this group. Unless noted, calls come from the whole dose curve; as a rule, active = well fitted inhibition curve with a large enough effect; inconclusive = small, poorly fitted or top-dose-only effect; inactive = flat fitted curve, though single readings scatter.

SMILES	DRD3 antagonist	ClpP mod	TDP1 cell noCPT	TDP1 cell CPT	IL-1B inflam inh	D3 ag
COCCOC(=O)c1[nH]c2c(c1C)C(=O)CC(c1ccccc1)C2 (stereo not drawn)	0	-1%	0.92µM*	0.65µM*	36	-11
COc1ccc(C(CNC(=O)c2cccc(Br)c2)N2CCCC2)cc1 (stereo not drawn)	-87*	-3%	?	?	-13	-5
C#CCN1C=CC(=O)[C@@H](OC(=O)Nc2ccccc2Br)[C@H]1c1ccccc1Br	12	-4%	?	23µM*	-17	-4
COc1ccc(C(c2c(C)[nH][nH]c2=O)c2c(C)[nH][nH]c2=O)cc1Br	7	0%	?	-6%	-29	-8
O=C(Nc1nc2n(n1)C(c1ccc(F)cc1)C=C(c1ccccc1)N2)c1ccc(Cl)cc1 (stereo not drawn)	nt	-5%	18µM*	?	nt	2
Nc1cccc(C(=O)OCC(=O)Nc2cccc3c2C(=O)c2ccccc2C3=O)c1	35	-3%	12µM*	?	-18	5
CCOc1ncccc1C(=O)OCC(=O)NCc1ccc(C(=O)OC)cc1	-27	-2%	-7%	1%	25	2
COc1cccc(NC(=O)CN(C)C(=O)CSc2nc3ccccc3s2)c1	-4	2%	?	?	22	-23
COC(=O)C1=C(C)N(c2ccccc2)/C(=C/c2cccs2)C1=O	8	0%	?	-28%	-2	6
COc1ccc(OC)c(NC(=O)C(Cc2ccccc2)NS(=O)(=O)c2ccc3c(c2)CCC(=O)N3)c1 (stereo not drawn)	nt	0%	?	?	nt	-9
Cn1c(=S)c2[nH]c(SCc3cccnc3)nc2n(C)c1=O	-14	-2%	?	?	43	12
CCCNC(=O)Cn1nc([N+](=O)[O-])c([N+](=O)[O-])c1C	-13	-2%	-18%	-10%	-6	1
COC(=O)c1ccc(CN2CCC3(CCC(CNC(=O)c4ccco4)O3)CC2)cc1 (stereo not drawn)	nt	nt	-15%	-27%	nt	nt
CN1CCN(c2nc3c(c(=O)n(C)c(=O)n3C)n2Cc2cccc3ccccc23)CC1	10	-3%	-30%	-6%	-17	-4
c1nc(NCC2CCCO2)c2[nH]cnc2n1 (stereo not drawn)	-8	-2%	-14%	-16%	-8	-14
CCOc1ccc(CCNC(=O)C2Cc3ccccc3N2C(=O)CC)cc1 (stereo not drawn)	nt	-1%	-23%	-27%	nt	-13
CCOC(=O)c1cc2cc(CC(=O)c3ccc(OCC)cc3O)ccc2o1	-1	-3%	?	-10%	24	-2
CCCCN(C(=O)COC(=O)c1ccccc1)c1c(N)n(CCC)c(=O)[nH]c1=O	3	nt	7%	-22%	-14	9
COC(=O)c1sc(-c2ccccc2)cc1NC(=O)Nc1ccc(Cl)cc1	nt	18µM*	?	?	nt	4
CCS(=O)(=O)c1nc(S(=O)(=O)c2ccc(C)cc2)c(NCC(C)C)s1	nt	-2%	?	?	nt	-2
C=C1C(=O)[C@]23C[C@H]1CCC2[C@@]1(C)C(C[C@@H]3O)[C@](C)(C(=O)OC)CC[C@@H]1O (stereo partly drawn)	-67*	4%	0.52µM*	1µM*	-111*	-12
Cc1cc(F)ccc1S(=O)(=O)Nc1ccccc1C(=O)N1CCCC1	8	-1%	17%	2%	18	6
CN(C)c1nc(NCc2ccccc2)nc(SCC(=O)Nc2ccc(Cl)c(Cl)c2)n1	41	-1%	?	21µM*	0	46*
COc1cc(CC(=O)N2CCN(S(=O)(=O)c3ccc(C(C)C)cc3)CC2)cc(OC)c1OC	-28	-2%	21µM*	21µM*	-11	-1
Clc1ccc2c(N/N=C/c3ccc(Br)cc3)ccnc2c1	-17	0%	?	?	-98*	-4
SMILES	DRD3 antagonist	ClpP mod	TDP1 cell noCPT	TDP1 cell CPT	IL-1B inflam inh	D3 ag
CC(C)c1ccccc1NC(=O)CNCCc1ccc(C(F)(F)F)cc1	-5	-2%	26µM*	?	-6	-16
CC(C)c1cccc(OCCCCN(C)C)c1	-58*	nt	-24%	?	-12	-19
O=C1C2C(c3ccccc3)=NN(c3ccccc3)C2C(=O)N1c1ccccc1 (stereo not drawn)	18	28µM*	-23%	-7%	1	5
COc1cccc(-n2ccnc2SCC(=O)Nc2ccccc2)c1	-8	1%	8.2µM*	5.8µM*	-15	-5
CC(NCc1ccc(N(C)C)cc1)C1CC2CCC1C2 (stereo not drawn)	-70*	-5%	?	?	-61*	-5
O=C(Nc1ccc2c(c1)OCCO2)C(c1cc2ccccc2o1)N1CCC(Cc2ccccc2)CC1 (stereo not drawn)	-25	-1%	?	?	44	-4
CCN(CC)C(=S)SSC(=S)N(CC)CC	-26	1%	0.15µM*	0.021µM*	-110*	-33
CC(C)CN(CC(C)C)c1ccc(/C=C/c2ccnc3ccccc23)cc1	nt	0%	18µM*	13µM*	nt	nt
O=C1[C@@H](Oc2ccccc2)[C@@H](c2ccncc2)N1c1ccccc1	0	0%	18µM*	?	-18	-11
O=C(c1ccc2c(c1)N(Cc1ccc(Cl)cc1)C(=O)c1ccccc1S2=O)N1CCN(c2ccccc2F)CC1 (stereo not drawn)	nt	0%	21µM*	23µM*	nt	2
COc1cccc(CN2CC(O)=C(c3nc(-c4ccc(Cl)cc4)cs3)C2=N)c1	-18	0%	9.2µM*	-18%	53	5
COc1cccc(-c2nc(CS(=O)(=O)CC(=O)Nc3ccccc3C)c(C)o2)c1	3	nt	?	4%	8	1
CC(O)(c1cccnc1)c1nc(-c2ccc(S(C)(=O)=O)cc2)cs1 (stereo not drawn)	13	-3%	-3%	-20%	34	11
COc1cccc(N2CCN(c3ncc4c(n3)CCN(Cc3ccc(Br)cc3)C4)CC2)c1	nt	-22%	9.2µM*	13µM*	nt	-5

From PubChem BioAssay
